90 compounds from article PMC4336329 (PLoS ONE, 2015) can be followed below.

Among all 310,000 compounds or so, about 14,000 (4.5%) showed an effect of 50% or more. The effect is printed as a negative number. The list comes from a sample in which strong results are over-represented; it also holds similar structures and randomly drawn compounds.
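Note: peak tail current of the secondary pulse compared with the same well before compound.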

The assay deals with human ether-à-go-go-related gene (hERG) potassium channel (human, UniProt Q12809). The assay is described as follows: primary screen, population patch clamp on CHO cells stably expressing hERG; higher = less effect of the substance.
human ether-à-go-go-related gene (hERG) potassium channel, sequence (Q12809 whole entry, looked up): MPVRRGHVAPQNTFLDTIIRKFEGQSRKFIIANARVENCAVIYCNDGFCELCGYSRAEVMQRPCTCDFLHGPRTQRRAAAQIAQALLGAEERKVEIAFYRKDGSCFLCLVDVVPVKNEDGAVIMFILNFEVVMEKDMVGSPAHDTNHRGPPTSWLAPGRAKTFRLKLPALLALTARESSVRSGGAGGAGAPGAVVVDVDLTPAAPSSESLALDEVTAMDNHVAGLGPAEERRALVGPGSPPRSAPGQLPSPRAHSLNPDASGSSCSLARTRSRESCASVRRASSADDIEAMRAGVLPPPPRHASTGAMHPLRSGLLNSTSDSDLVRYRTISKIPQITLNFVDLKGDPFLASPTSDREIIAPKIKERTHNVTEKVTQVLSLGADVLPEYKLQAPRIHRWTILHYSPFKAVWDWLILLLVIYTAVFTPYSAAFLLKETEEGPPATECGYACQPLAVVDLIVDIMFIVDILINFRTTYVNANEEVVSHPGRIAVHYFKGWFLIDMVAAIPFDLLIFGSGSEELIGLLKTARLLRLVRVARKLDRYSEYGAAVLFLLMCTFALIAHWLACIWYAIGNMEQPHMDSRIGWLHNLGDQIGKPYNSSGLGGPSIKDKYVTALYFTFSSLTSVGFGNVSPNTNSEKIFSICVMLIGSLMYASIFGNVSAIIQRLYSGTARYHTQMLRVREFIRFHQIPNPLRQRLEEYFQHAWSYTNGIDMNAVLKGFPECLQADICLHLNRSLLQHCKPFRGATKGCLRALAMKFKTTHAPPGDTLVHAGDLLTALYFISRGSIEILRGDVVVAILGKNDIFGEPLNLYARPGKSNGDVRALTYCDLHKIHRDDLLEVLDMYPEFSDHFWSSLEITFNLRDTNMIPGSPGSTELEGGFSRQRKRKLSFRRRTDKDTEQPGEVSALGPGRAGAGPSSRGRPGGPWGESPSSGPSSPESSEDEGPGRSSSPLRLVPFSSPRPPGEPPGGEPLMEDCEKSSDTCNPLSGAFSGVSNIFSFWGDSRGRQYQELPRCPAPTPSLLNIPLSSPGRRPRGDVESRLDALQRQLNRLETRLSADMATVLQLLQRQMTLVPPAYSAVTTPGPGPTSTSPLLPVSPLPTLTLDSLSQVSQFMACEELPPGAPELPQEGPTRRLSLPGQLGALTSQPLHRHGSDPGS
Regarding `COC(=O)c1cc2sc(Cl)cc2n1Cc1nc(-c2ccccc2)oc1C`, the “hERG current change (%, negative = inhibition) at 10uM” value is on record as 3.5%. Next, `C=CCn1c(SCC(=O)c2cccs2)nc2sc(CC)cc2c1=O`: -4.31%. As to `Cc1ccc(SCC(=O)NCCCN2CCOCC2)cc1`, the “hERG current change (%, negative = inhibition) at 10uM” value came to 15%.

With `CCCn1c(SCC(=O)N2CCN(C(=O)c3ccco3)CC2)nc2ccccc2c1=O`, the “hERG current change (%, negative = inhibition) at 10uM” value is given as -82.8%. Next, `CC(C)NS(=O)(=O)c1ccc(CCC(=O)N2CCc3ccccc3C2)cc1`: -11.9%. Next, `COc1ccccc1N1CCN(CC(O)COCc2cccs2)CC1.Cl` (stereo not drawn): -19.8%; `Cc1ccc2c(c1)cc(CN(Cc1cccnc1)C(=O)NCc1ccccc1)c1nnnn12`: -75.2%; `O=C(Cn1ncc2c3ccccc3n(Cc3ccc(F)cc3)c2c1=O)N1CCN(c2ncccn2)CC1`: -16.2%. On to `CCOC(=O)C(CCCOc1ccc(C)cc1)C(=O)OCC`, for which the “hERG current change (%, negative = inhibition) at 10uM” value is reported as -8.52%.

On to `CC1(C)CC(=O)CC2(C1)NCC(c1ccccc1)c1c2[nH]c2ccccc12.Cl` (stereo not drawn), for which the “hERG current change (%, negative = inhibition) at 10uM” value is -85.8%.

Consider `CC1(C)C(=O)Nc2ccccc2N1C(=O)COC(=O)CSc1ccc(Cl)cc1`, for which the “hERG current change (%, negative = inhibition) at 10uM” value amounted to 18.3%. As for `CCOC(=O)c1cnc(-n2nc(C)cc2C)nc1Oc1ccc(C#N)cc1`, the “hERG current change (%, negative = inhibition) at 10uM” value was 21.3%.

In the case of `O=C(CN1CCC(C(=O)c2ccc(Cl)cc2)CC1)Nc1ccc2c(c1)OCCO2`, the “hERG current change (%, negative = inhibition) at 10uM” value is reported as -44.9%. Next, `COc1ccc(OC)c(CN2CCN(Cc3cc(=O)oc4cc(O)ccc34)CC2)c1`: -74.8%; `Cc1ccc(CSCc2ccc(C(=O)NCCCN3CCOCC3)o2)cc1`: -51.8%; `COCCN(C(=O)COC(=O)CCc1ccc(OC)cc1)c1c(N)n(Cc2ccccc2)c(=O)[nH]c1=O`: 27.6%. Regarding `O=C(Cc1ccccc1)Nc1c2c(nn1-c1cccc(Cl)c1)CS(=O)(=O)C2`, the “hERG current change (%, negative = inhibition) at 10uM” value is on record as -76.2%. Next, `Cc1c(C=O)cnn1CCC(=O)O`: 4.76%. For the compound `Cc1cccc(-c2c3c(=O)n(C)c(=O)n(C)c3cn2-c2ccccc2O)c1`, the “hERG current change (%, negative = inhibition) at 10uM” value is on record as 1.06%.

On to `CN1CCN(CCN2CCn3c2nc2ccccc23)CC1.Cl`, for which the “hERG current change (%, negative = inhibition) at 10uM” value was found to be -7.38%. Next, `Cc1cc(C)cc(NC(=O)N2CCC(NC(=O)c3ccc(F)cc3)CC2)c1`: -35.5%; `O=C(COC(=O)c1ccc(O)cc1)NC1CCCC1`: 14%; `Cc1ccccc1NC(=S)N(Cc1cccnc1)Cc1ccccc1Cl`: -11.6%. Regarding `Cc1ccc(C(=O)N/C(=C/c2ccc(-c3ccc([N+](=O)[O-])cc3)o2)C(=O)NCCCN(C)C)cc1`, the “hERG current change (%, negative = inhibition) at 10uM” value was -73.7%.

In the case of `CC(C)OC(=O)CCCNc1ccc([N+](=O)[O-])cc1[N+](=O)[O-]`, the “hERG current change (%, negative = inhibition) at 10uM” value is given as -41.4%.

For `O=C(NCc1ccco1)c1ccccc1Br`, the “hERG current change (%, negative = inhibition) at 10uM” value is recorded as 7.63%. Next, `CCN(CC)S(=O)(=O)c1cccc(C(=O)Nc2cccnc2)c1`: -17.7%. Consider `O=C(NC1CCCCC1)c1cc(S(=O)(=O)N2CCOCC2)c(Cl)cc1Cl`, for which the “hERG current change (%, negative = inhibition) at 10uM” value is recorded as 13.6%.

For the compound `FC(F)(F)c1cc(-c2cccs2)nc(-n2cc(Cl)cn2)n1`, the “hERG current change (%, negative = inhibition) at 10uM” value is 0.253%.

Turning to `COc1ccc(CN(C)C(=O)Cc2ccc(S(=O)(=O)N3CCOCC3)s2)cc1OC`, the “hERG current change (%, negative = inhibition) at 10uM” value is reported as 7.58%. Regarding `Cc1cccc(C)c1NC(=O)CSc1nnc(-c2ccoc2C)n1CCc1ccccc1`, the “hERG current change (%, negative = inhibition) at 10uM” value was -46.3%. Next, `CCOC(=O)c1[nH]ncc1CN1CCCC(C(=O)c2cccc(OC(C)C)c2)C1` (stereo not drawn): -42.1%; `O=C(NCCCN1CCOCC1)c1ccc(Sc2ccccc2Cl)c([N+](=O)[O-])c1`: -22.7%. Next, `COc1ccc(CNC(=O)c2c(C)nc3ccccn23)cc1`: -12.1%.

For `O=C(NCc1ccccc1Cl)c1ccc2c(=O)n(CCCN3CCCC3=O)c(=S)[nH]c2c1`, the “hERG current change (%, negative = inhibition) at 10uM” value is -8.83%.

Consider `CCN(CC)C(=S)Nc1ccc2nc3n(c(=O)c2c1)CCCCC3`, for which the “hERG current change (%, negative = inhibition) at 10uM” value turned out to be -21.8%.

Turning to `COc1ccc(N2CCN(C(=O)CSc3ccc([N+](=O)[O-])cc3)CC2)cc1`, the “hERG current change (%, negative = inhibition) at 10uM” value was -68.4%. Next, `N#Cc1cccc(NC(=O)Cc2ccccc2)c1`: 13.6%. Next, `C=CCSc1n[nH]c(-c2cccs2)n1`: 14.4%; `Cl.O=S(=O)(NCC(c1ccco1)N1CCCCC1)c1cccc(C(F)(F)F)c1` (stereo not drawn): -57.7%; `COc1ccc(CN(C)C(=O)Cn2ccc(NC(=O)OCc3ccccc3)nc2=O)cc1OC`: -20.4%. Next, `Cc1ccc2c(c1)c(=O)c1c3n2CCN(CC2CO2)C3CC1` (stereo not drawn): 4.27%; `Cc1ccc(C(=O)Nc2ccccc2N2CCN(C(=O)C(C)C)CC2)cc1`: -19.1%. Turning to `Cn1c(C(=O)N2CCC(C(=O)N3CCOCC3)CC2)cc2sccc21`, the “hERG current change (%, negative = inhibition) at 10uM” value was found to be 7.59%.

Consider `CCOC(=O)CNC(=O)N1CCCC(C(=O)c2ccc3c(c2)OCO3)C1` (stereo not drawn), for which the “hERG current change (%, negative = inhibition) at 10uM” value is listed as 11.1%.

As for `C=CCOc1ccccc1CN1CCC(Oc2ccc(C(=O)N3CCCC3)cc2)CC1`, the “hERG current change (%, negative = inhibition) at 10uM” value worked out at -41.8%. Next, `CCOC(=O)c1c(CN2CCOCC2)oc2ccc(OC)cc12`: -7.29%. Next, `COc1cccc(CNC(=O)C(C)n2nc(C)n3c(cc4occc43)c2=O)c1` (stereo not drawn): 7.17%; `CC(=O)N1CCC2(CC1)C/C(=N\NC(=S)Nc1ccccc1F)c1cc(O)ccc1O2`: -69%; `O=C1N(Cc2cccc(Cl)c2)C[C@@H]2C[C@@H](c3cccc4ncccc34)N3CCC[C@@]123`: -48.8%. Next, `CN1CCN(c2ccc(-c3cccc(NC(=O)COc4ccc(Cl)cc4Cl)c3)nn2)CC1`: 6.83%; `Cc1cc(C)c(C#N)c(N2CCN(C(=O)C3COc4ccccc4O3)CC2)n1` (stereo not drawn): -75.4%.

As to `CN(C)c1ccc(C(=S)N2CCCCC2)cc1`, the “hERG current change (%, negative = inhibition) at 10uM” value is 8.24%.

`COc1ccc(CCNC(=O)c2ccc3ccccc3n2)cc1`: the “hERG current change (%, negative = inhibition) at 10uM” value was -5.65%.

As for `Cn1c(=O)c2c(ncn2CC(=O)Nc2ccc3c(c2)OCO3)n(C)c1=O`, the “hERG current change (%, negative = inhibition) at 10uM” value was 3.43%. Next, `CC(C)C(NC(=O)c1ccco1)C(=O)NCC(c1ccco1)N(C)C` (stereo not drawn): 12.5%; `O=C(NCc1ccccc1CN1CCCC1)c1cccc(S(=O)(=O)N2CCOCC2)c1`: -44.5%; `COc1ccc(S(=O)(=O)N(C)C)cc1NC(=O)COC(=O)c1nc2nccc(C)n2n1`: 9.68%. Next, `Cc1nn(-c2ccccc2)c(N)c1Sc1ccccc1[N+](=O)[O-]`: -26.7%; `CN(C)CCN(C(=O)c1ccc2c(c1)OCCO2)c1nc2cc3c(cc2s1)OCO3.Cl`: -41.9%; `O=C(Nc1ncc(C(F)(F)F)cc1Cl)C1COc2ccccc2O1` (stereo not drawn): -3.76%. Take `Cc1ccc(NC(=O)c2sc3nc(C)nc(N4CCN(c5ccccn5)CC4)c3c2C)c(C)c1`: the “hERG current change (%, negative = inhibition) at 10uM” value worked out at -40.1%. For the compound `COc1ccc(/C=N/NC(=O)CCN2CCCCC2c2cccnc2)cc1Cn1cc([N+](=O)[O-])cn1` (stereo not drawn), the “hERG current change (%, negative = inhibition) at 10uM” value is recorded as -30.7%.

In the case of `O=C(Cn1ncc2c3ccccc3n(Cc3cccc(Cl)c3)c2c1=O)N1CCC2(CC1)OCCO2`, the “hERG current change (%, negative = inhibition) at 10uM” value is on record as -69%. Next, `Cc1nn(-c2ccc(F)cc2)c(C)c1CN1CCN(Cc2ccccc2)C(CCO)C1` (stereo not drawn): -44.2%.

Consider `CCCC(c1nnnn1CCc1ccccc1)N1CCN(C(=O)c2ccco2)CC1` (stereo not drawn), for which the “hERG current change (%, negative = inhibition) at 10uM” value is reported as -49.3%. Next, `CC(=O)c1ccc(N2CCN(C(=O)Nc3ccc(Cl)cc3)CC2)cc1`: -8.35%.

With `CN(CCOc1ccc(Br)cc1)CC(O)COc1ccc(C#N)cc1` (stereo not drawn), the “hERG current change (%, negative = inhibition) at 10uM” value is -16.3%. Next, `O=C(CCn1cccn1)N1CCCC(N2CCN(c3cccc(C(F)(F)F)c3)CC2)C1` (stereo not drawn): -53.6%; `Cc1ccc(C(=O)N/C(=C\c2ccco2)C(=O)NCCCn2ccnc2)cc1`: -64.3%. Next, `CCC(C(=O)Nc1ccc2c(c1)OCCO2)c1ccccc1` (stereo not drawn): 13.4%; `Cc1ccc2oc(C(=O)NCC(c3ccco3)N3CCCC3)c(C)c2c1` (stereo not drawn): -33.8%. Consider `CNC(C)C#Cc1ccc2c(=O)c3c(OC)cccc3oc2c1` (stereo not drawn), for which the “hERG current change (%, negative = inhibition) at 10uM” value was found to be 0.579%.

With `Cc1cccc(NC(=O)c2cc3c(s2)-c2c(C)cccc2OC3)n1`, the “hERG current change (%, negative = inhibition) at 10uM” value was 29.2%. Regarding `Cc1cccc(C)c1OCC(O)Cn1c2ccccc2c2ccccc21` (stereo not drawn), the “hERG current change (%, negative = inhibition) at 10uM” value is reported as 6.83%. Next, `Cc1ccc(C)c(Cn2nnc3c(=O)[nH]c(C(=O)Nc4ccc(F)cc4)nc32)c1`: 28.5%; `COc1ccc(CCNCc2ccncc2)cc1.O=C(O)C(=O)O`: -13.7%. Next, `Cn1ncc([N+](=O)[O-])c1C(=O)Nc1ccn(Cc2ccccc2F)n1`: -9.33%; `CCCN(CC(=O)Nc1ccc(F)c(F)c1F)C(=O)c1cc([N+](=O)[O-])ccc1N1CCOCC1`: -67.1%. Next, `CCc1ccccc1NC(=O)Cn1nnc(C(=O)NCc2cccs2)c1N`: 13.8%. For `CC(C(=O)Nc1ccc(Br)cc1C(=O)c1ccccc1)N1CCOCC1` (stereo not drawn), the “hERG current change (%, negative = inhibition) at 10uM” value was -58.6%. On to `CCCNC(=O)c1ccc(CN2CCOCC2)cc1`, for which the “hERG current change (%, negative = inhibition) at 10uM” value was 8.4%. As to `FC(F)(F)c1nnc2ccc(Sc3ccccn3)nn12`, the “hERG current change (%, negative = inhibition) at 10uM” value is listed as 17.1%.

`C=CCn1c(SCC(=O)Nc2sccc2C(N)=O)nc2sc(CC)cc2c1=O`: the “hERG current change (%, negative = inhibition) at 10uM” value is recorded as -1.95%. Take `Cc1ccc(-c2csc3nc4ccc(C(=O)NCCO)cc4c(=O)n23)cc1`: the “hERG current change (%, negative = inhibition) at 10uM” value is given as 12.1%. Next, `CCC1(C)Cc2c(sc3nc(SC)n(Cc4ccccc4)c(=O)c23)CO1` (stereo not drawn): 6.63%. Next, `N#CC(C#N)=C1C=CC=CN1/C(=C\c1ccco1)C(=O)c1ccccc1`: -57.8%. `COc1cccc(/C=N/NC(=O)C(C)n2nnc3ccccc32)c1` (stereo not drawn): the “hERG current change (%, negative = inhibition) at 10uM” value was determined as -1.1%.

On to `CCC(CC)COC(=O)C1=C(C)NC(=O)NC1c1ccc([N+](=O)[O-])cc1` (stereo not drawn), for which the “hERG current change (%, negative = inhibition) at 10uM” value was 11.6%. In the case of `O=C(Nc1ccc(F)cc1)c1ccc(Br)c(S(=O)(=O)N2CCOCC2)c1`, the “hERG current change (%, negative = inhibition) at 10uM” value is given as -58.8%.
